We go through 109 compounds from PubChem BioAssay AID435019 (Southern Research Specialized Biocontainment Screening …, 2010).

Each structure is given as a SMILES string. The whole screen tested about 2,300 compounds, of which about 1,200 (52%) were called active. The rule behind the calls is not given here. So high a share suggests a set chosen from earlier hits. This is one part of the list. Entries with a potency or affinity are not part of this list.

The nature of this assay: mammalian cell cytotoxicity, dose response, cytotoxicity control for M. tuberculosis inhibitor project (AID 435019).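 Note: lower values mean fewer viable cells so more cytotoxicity.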 Particulars: cytotoxicity counter-screen; series mostly up to 40 µM. A general note: Counterscreens check selectivity or assay interference.
As for `COc1ccc(Cc2nc3ccc(C(=O)NCCCSC)cc3o2)cc1OC`, the call was inactive.
The same measure for `Cc1ncc(C23CC4CC(CC(C4)C2)C3)[nH]1`: “inactive”.
The same measure for `COc1cc(/C=C2\C(=O)NN(c3ccc(C)cc3)C2=O)cc([N+](=O)[O-])c1O`: “inactive”.
`CC(C)(C)NC(=O)COC(=O)c1cc(Br)ccc1Cl`: the compound was classed as inactive.
The same measure for `Cc1nonc1OCCNCCNc1ccc([N+](=O)[O-])c2cccnc12`: “inactive”.
The entry for `O=C1C(Br)=Cc2cccc3cccc1c23` is “inactive”.
The same measure for `C=C[C@]1(C)C[C@@H](OC(=O)CSCCN(CC)CC)[C@]2(C)C(C)CC[C@]3(CCC(=O)[C@H]32)[C@@H](C)[C@@H]1O` (some centres undefined): “inactive”; for `Cc1noc(C)c1COc1ccc(C(=O)OCC(=O)NC23CC4CC(CC(C4)C2)C3)cc1`: “inactive”; for `O=Cc1ccc(-c2ccc(Cl)cc2Cl)[nH]1`: “inactive”.
Turning to `O=C(N[C@H]1CCC(=O)N(CCSc2ccc(Br)cc2)CC1)OCc1ccccc1`, the outcome was inactive.
The same measure for `CN(C(=O)COC(=O)c1sc2ccccc2c1Cl)C1CCCCC1`: “inactive”; for `N#CCCN(C(=O)COC(=O)CCc1c[nH]c2ccccc12)c1ccc(F)cc1`: “inactive”.
The same measure for `COc1ccc(OC)c(C(=O)NC(CC(N)=O)c2ccc(NCc3ccc(F)c(F)c3)c([N+](=O)[O-])c2)c1` (centres undefined): “inactive”; for `O=[N+]([O-])c1cn(-c2nc(-c3ccco3)cc(C(F)(F)F)n2)cn1`: “inactive”; for `CC(C)(O)C#Cc1ccc(C(=O)Nc2ccc3c(c2)OCO3)s1`: “inactive”.
The same measure for `CC1(C)OC(=O)C(=Cc2ccc[nH]2)C(=O)O1`: “inactive”.
Consider `Cc1ccccc1Cn1cc(NC(=O)c2noc(C(C)C)c2[N+](=O)[O-])cn1`, for which the call was inactive.
The entry for `Cc1ccc(C2=NCCn3c2c2ccccc2[n+]3[O-])cc1` is “inactive”; for `O=S(=O)(c1ccc(Oc2ccc3oc4ccccc4c3c2)nc1)N1CCCC1` it is “inactive”; for `O=c1[nH][nH]c(-c2ccccc2O)c1C(C[N+](=O)[O-])c1cccc(Cl)c1` (centres undefined) it is “inactive”.
The entry for `Cc1ccc(C(=O)n2c(N)nc3ccccc32)cc1` is “inactive”.
The same measure for `Cc1ccc(NCCC(=O)c2ccc(Br)cc2)cc1`: “inactive”; for `COc1ccc(N/C=C/c2nc(SC)nnc2C)cc1`: “inactive”.
On to `O=C(c1cc([N+](=O)[O-])ccc1N1CCOCC1)N1CCN(S(=O)(=O)c2cc(Cl)ccc2Cl)CC1`, for which the outcome was inactive.
Turning to `COc1ccc(N2CCN(C(=O)c3cc4c(C)nc5ccccc5c4o3)CC2)cc1`, the compound was called inactive.
The entry for `CN(CC(=O)Nc1ccc(OC(F)(F)F)cc1)C(=O)/C=C/c1cc2c(cc1[N+](=O)[O-])OCO2` is “inactive”.
The same measure for `CC(=O)c1ccc(NC(=O)c2cc(CC(C)C)on2)cc1`: “inactive”; for `CCOC(=O)CSc1nc(N)c(C(=O)Nc2ccc(N(C)C)cc2)s1`: “inactive”; for `CCOc1ccc(NC(=O)N(C2CCCCC2)C(C)c2ccncc2)cc1` (centres undefined): “inactive”.
Turning to `CCCc1ccc(OCc2ccccc2)c2c(=O)cc(C(=O)OCC)oc12`, the compound was classed as inactive.
Consider `O=C(Nc1cccnc1Cl)c1cc(-c2ccco2)on1`, for which the compound was called inactive.
The same measure for `Cc1cc(C)n(-c2ccc(C(=O)Oc3ccc4c(c3)OCO4)cc2)n1`: “inactive”.
The entry for `COc1ccc(-c2nsc3c(N4CCCCC4C)ncnc23)cc1` (centres undefined) is “inactive”.
The entry for `Cc1ccc(N/C=C2\C(=O)C3(C)CCC2C3(C)C)cc1C` (centres undefined) is “inactive”.
`COc1ccccc1OC(=O)c1ccc(S(=O)(=O)N(C)C)cc1`: the outcome was inactive.
The entry for `O=C(CCC(=O)OCc1ccc(C(=O)Oc2ccc(Cl)cc2)cc1)Nc1ccccc1` is “inactive”; for `CSc1ccc(CNC(=O)c2ccc(NC(=O)C3=CSCCO3)cc2)cc1` it is “inactive”.
The same measure for `CCC1(c2ccccc2)NC(=O)N(CC(=O)Nc2ccc(S(=O)(=O)NC3=NCCCCC3)cc2)C1=O` (centres undefined): “inactive”; for `CC(=O)/C(=N\Nc1ccc(C)cc1)N1CCOCC1`: “inactive”.
For the compound `O=[N+]([O-])c1ccc(CN2CCN(c3ccc(Cl)cc3)CC2)o1`, the compound was called inactive.
The same measure for `C[N+](C)(CCCCCC[N+](C)(C)CCCN1C(=O)c2cccc3cccc(c23)C1=O)CCCN1C(=O)c2cccc3cccc(c23)C1=O`: “inactive”; for `CCOC(=O)C1CCN(CC(O)COc2ccc(C(C)(C)CC)cc2)CC1` (centres undefined): “inactive”.
The same measure for `O=C(c1ccccc1)c1nn(-c2ccc(Cl)cc2)cc1C(=O)c1cc2ccccc2oc1=O`: “inactive”.
The entry for `COc1c[nH]n(C2CCCCC2)c(=O)c1=O` is “inactive”.
In the case of `CCOc1ncccc1C(=O)OCC(=O)N1CCc2ccccc21`, the result was inactive.
Turning to `CS(=O)(=O)c1ccc([C@@H](O)[C@@H](CF)NC(=O)C(Cl)Cl)cc1`, the outcome was inactive.
The entry for `O=C(O)Cc1c[nH]c2ccc(O)cc12` is “inactive”.
The entry for `Cc1ccc(-c2cn3cccnc3n2)cc1NC(=O)c1ccc(Br)o1` is “inactive”.
The entry for `O=C(CSC1=NC(=O)C(c2ccccc2)C(=O)N1)Nc1ccccc1Cl` (centres undefined) is “inactive”; for `CCOC(=O)CSc1ccc(C(=O)Nc2ccc(OC)cc2)cn1` it is “inactive”.
Turning to `O=C(Nc1nc2nc(-c3ccccc3)cc(=O)n2[nH]1)c1ccccc1`, the result was inactive.
The same measure for `O=C1N=C(N2CCC(Cc3ccccc3)CC2)S/C1=C/c1cn[nH]c1-c1ccccc1`: “inactive”.
The entry for `C=CCSc1n[nH]c(-c2ccc(OCCCC)cc2)n1` is “inactive”; for `Cc1ccc2nc(SCC(=O)Nc3ccc4c(c3)CCC4)[nH]c2c1` it is “inactive”.
The same measure for `CCOC(=O)c1c(C)[nH]c(N=Nc2ccc(OC)cc2)c1C`: “inactive”.
`O=C(CSCc1ccc([N+](=O)[O-])cc1)N/N=C/c1ccncc1`: the outcome was inactive.
The entry for `CCOC(=O)COc1ccc(S(=O)(=O)NCCC2=CCCCC2)cc1` is “inactive”.
The same measure for `O=c1oc2ccccc2c2c1nc(C(F)(F)F)n2-c1ccccc1`: “inactive”; for `CCOC(=O)c1cn[nH]c1N`: “inactive”; for `CCCCc1ccc(NC(=S)N2CCN(c3ncccn3)CC2)cc1`: “inactive”.
The entry for `CC/C(C)=N/NC(=S)NCc1ccco1` is “inactive”.
With `CCCCCCC(=O)N/N=C/c1ccc(Br)cc1`, the compound was classed as inactive.
In the case of `C/C(=N/NC(=O)c1ccccn1)c1c[nH]c2ccccc12`, the compound was classed as inactive.
The entry for `CC(=O)/C(=C\Nc1ccc(OCc2ccccc2)cc1)c1ccccc1` is “inactive”.
The same measure for `CC(C)OC(=O)c1ccc(COC(=O)c2cnccn2)cc1`: “inactive”; for `O=C(OCC(=O)N1CCC(c2ccccc2)=N1)c1ccc(Cl)s1`: “inactive”; for `Cc1ccc(C(=O)O/N=C(\N)c2ccc(Br)cc2)cc1C`: “inactive”.
The same measure for `COC(=O)c1ccc(COC(=O)CCc2nc(-c3ccccc3)c(-c3ccccc3)o2)cc1`: “inactive”; for `Cc1cc(=O)oc2cc(OC(=O)C3CCN(C(=O)c4ccc(F)cc4)CC3)ccc12`: “inactive”.
With `Cc1ccc(C(=O)N2N=C(CC(C)C)CC2(O)C(F)(F)F)o1` (centres undefined), the call was inactive.
For the compound `Nc1ccc2c(c1)Cc1ccccc1-2`, the compound was called inactive.
The entry for `CCCC(=O)Nc1sc2c(c1C#N)CCCCC2` is “inactive”; for `CCOC(=O)CSc1nnc(-c2c[nH]c3ccccc23)o1` it is “inactive”.
The same measure for `CCOC(=O)Cn1c(C)c(Br)c(=O)c2cccc(C)c21`: “inactive”; for `Cc1ccc(/C=C2\SC(N3CCCC3)=NC2=O)cc1`: “inactive”.
The same measure for `CN(C)C/C=C/C(=O)Nc1cccc(-c2c[nH]c3ncnc(Oc4ccc(NC(=O)CC(=O)Nc5ccc(F)cc5)cc4F)c23)c1`: “inactive”; for `CSc1nsc(SCC(=O)N2CCCCC2)n1`: “inactive”; for `NNC(=S)NCc1ccc2c(c1)OCO2`: “inactive”.
Take `Cc1cc(NC(=O)c2noc3c2CCCC3)nn1Cc1ccc(Cl)cc1`: the compound was called inactive.
The entry for `CCOc1ccc(/C=N/OCC(=O)Nc2cc(C)on2)cc1` is “inactive”; for `COCCCN=C1NN=C(c2cc(C)n(Cc3ccco3)c2C)CS1` it is “inactive”; for `Cc1ccc(C2=NN(C)c3nc4ccccc4n3C2)cc1` it is “inactive”.
Consider `COc1ccc(OC)c(CN2CCN(C(=O)CNC(=O)c3ccc(C(C)(C)C)cc3)CC2)c1`, for which the call was inactive.
The entry for `Cc1cc(NC(=O)CCN2C(=O)C3C4C=CC(C4)C3C2=O)ccc1Br` (centres undefined) is “inactive”; for `COc1ccc(-c2c(C#Cc3ccsc3)c3ccccc3n2C)cc1` it is “inactive”.
The same measure for `CCOC(=O)c1ccc(NC(=O)C(C)Sc2nc(O)c(-c3ccccc3)c(=O)[nH]2)cc1` (centres undefined): “inactive”.
`CC(=O)c1sc(NC(=O)c2cc(=O)c3ccccc3o2)nc1C`: the result was inactive.
Regarding `O=C(Nc1ccc(C2=NCCN2)cc1)c1ccc(Cl)c(C(=O)Nc2ccc(C3=NCCN3)cc2)c1`, the outcome was inactive.
As to `C=CCc1cccc(CNc2cnc3ccccc3c2)c1O`, the compound was called inactive.
As to `Cc1cc(-c2cc(-c3ccccc3)on2)nc(NC2CCCC2)n1`, the compound was called inactive.
Turning to `Cc1ccsc1/C=N/Nc1ccc(F)cc1F`, the compound was called inactive.
The same measure for `CC(C)(C)c1nc2sc3c(c2c(=O)o1)CCCC3`: “inactive”.
The same measure for `Cc1ccc(CNC(=O)c2sc3nc4c(c(C(F)(F)F)c3c2N)CCC4)cc1`: “inactive”; for `COc1ccc(C(=O)C2CCCN(C3CSCCSC3)C2)c(C)c1` (centres undefined): “inactive”.
With `CN1C(=O)c2cccc3c(Br)ccc(c23)C1=O`, the compound was called inactive.
The same measure for `CN(Cc1ccc(Br)cc1)C(=O)CCN1C(=O)c2cccc([N+](=O)[O-])c2C1=O`: “inactive”.
The same measure for `O=C(Nc1ccc(Cl)cc1)N(C1=NCCC1)c1ccc(OC(F)F)cc1`: “inactive”; for `O=C(c1ccco1)N1CCN(C(=O)C2CC(c3ccc(Cl)c(Cl)c3)=NO2)CC1` (centres undefined): “inactive”.
`c1ccc(-c2nc(N3CCCC3)nc3ccccc23)cc1`: the result was inactive.
The entry for `O=c1cc2[nH]c3ccccc3c(=O)n2nc1-c1ccccc1` is “inactive”; for `CN1/C(=C\C(=O)COC(=O)c2ccc([N+](=O)[O-])o2)C(C)(C)c2ccccc21` it is “inactive”.
The same measure for `CCOC(=O)N/N=C(/C)c1ccc([N+](=O)[O-])o1`: “inactive”; for `CCOc1cc(C2NN=C(c3ccc(C)cc3)S2)ccc1O` (centres undefined): “inactive”; for `N#C/C(=C1\CCCN1)c1nc(-c2ccccc2)cs1`: “inactive”.
The entry for `O=C(Nc1ccc(-n2cccc2)cc1)C1CC1` is “inactive”.
`Cc1ccc(NC(=O)C2C3/C=C\CCCCC32)cc1C` (centres undefined): the call was inactive.
The entry for `Cc1ccc(S(=O)(=O)NCc2ccc(C(=O)NCCCN3CCC(Cc4ccccc4)CC3)cc2)cc1` is “inactive”; for `COc1cccc(-n2nnc3c(=O)n(CC(=O)N4CCC(Cc5ccccc5)CC4)cnc32)c1` it is “inactive”; for `CCCCCCSc1nsc(NC(=O)CC(C)C)n1` it is “inactive”.
